# Experimental data as given in PubChem BioAssay.
# Unmarked numbers belong to inactive results. Activity calls are given as the source filed them.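 Rule for the calls, unless noted: active = mean inhibition above 46.68%, the untreated control wells mean plus 3 SD; inactive = the rest.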
# Tests used:
# [1] = molecular target: Nuclear receptor coactivator 1 (Homo sapiens) (UniProt Q15788); assay: NCOA1 GAL4-fusion reporter inhibition – cell-based, luminescence, quadruplicate, confirmation (AID 588820); settings: HEK293 GAL4-SRC1 luciferase reporter, at 3.6 µM, hits give high values;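 note: 0% = DMSO wells and 100% = gossypol 36 µM treated wells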
# Chain of Nuclear receptor coactivator 1 (Homo sapiens) (Q15788 whole entry, looked up, the tested form may be a part): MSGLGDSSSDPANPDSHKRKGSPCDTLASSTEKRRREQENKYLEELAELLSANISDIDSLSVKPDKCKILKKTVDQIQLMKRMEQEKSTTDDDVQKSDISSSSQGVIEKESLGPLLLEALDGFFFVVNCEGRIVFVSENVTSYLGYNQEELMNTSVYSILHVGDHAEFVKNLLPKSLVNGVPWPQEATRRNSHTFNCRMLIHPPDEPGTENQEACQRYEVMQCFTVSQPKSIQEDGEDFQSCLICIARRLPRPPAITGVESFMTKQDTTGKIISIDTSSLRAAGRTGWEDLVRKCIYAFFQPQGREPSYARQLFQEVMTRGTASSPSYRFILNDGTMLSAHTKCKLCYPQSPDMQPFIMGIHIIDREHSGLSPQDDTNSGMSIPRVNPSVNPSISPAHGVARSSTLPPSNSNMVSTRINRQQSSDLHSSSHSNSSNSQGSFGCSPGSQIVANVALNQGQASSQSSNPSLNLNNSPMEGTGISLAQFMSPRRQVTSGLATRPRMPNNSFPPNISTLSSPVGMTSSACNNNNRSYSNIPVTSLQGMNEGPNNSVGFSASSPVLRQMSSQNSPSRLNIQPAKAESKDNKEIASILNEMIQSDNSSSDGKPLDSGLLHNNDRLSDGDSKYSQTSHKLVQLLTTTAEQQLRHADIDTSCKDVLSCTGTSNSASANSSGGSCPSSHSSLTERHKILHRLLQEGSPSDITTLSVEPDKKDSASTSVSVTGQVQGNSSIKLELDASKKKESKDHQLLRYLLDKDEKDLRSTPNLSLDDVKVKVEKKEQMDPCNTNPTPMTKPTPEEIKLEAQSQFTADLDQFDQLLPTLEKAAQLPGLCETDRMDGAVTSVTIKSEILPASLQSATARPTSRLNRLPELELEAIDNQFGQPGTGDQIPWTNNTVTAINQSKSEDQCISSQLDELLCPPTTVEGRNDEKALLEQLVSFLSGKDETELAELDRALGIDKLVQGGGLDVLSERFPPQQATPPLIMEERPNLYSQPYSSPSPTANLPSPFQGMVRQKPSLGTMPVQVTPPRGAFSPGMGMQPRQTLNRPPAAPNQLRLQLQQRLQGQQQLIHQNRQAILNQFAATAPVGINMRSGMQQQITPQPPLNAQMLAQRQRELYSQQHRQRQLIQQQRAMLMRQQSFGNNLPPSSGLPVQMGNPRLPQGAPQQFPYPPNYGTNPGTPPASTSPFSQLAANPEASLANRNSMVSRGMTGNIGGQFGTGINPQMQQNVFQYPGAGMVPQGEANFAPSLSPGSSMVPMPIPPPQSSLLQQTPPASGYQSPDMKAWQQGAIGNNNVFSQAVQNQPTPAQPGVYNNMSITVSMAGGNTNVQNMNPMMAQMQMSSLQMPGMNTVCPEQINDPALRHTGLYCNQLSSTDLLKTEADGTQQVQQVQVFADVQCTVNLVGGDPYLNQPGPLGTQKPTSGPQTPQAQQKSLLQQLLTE
# [2] = repression of VP16-driven luciferase reporter – cell-based, luminescence, high throughput, counter-screen for SRC1 inhibitor project (AID 588824; in the data active = inhibition above about 25%); settings: cell-based VP16 transactivation luciferase luminescence; at 3.6 µM; hits give high values
SMILES,inhibition [1] [%],inhibition [2]
Nc1c(Cl)ncnc1NCCc1ccc(O)cc1,-6.45,27.9% (active)
COc1ccc(NC(=O)C2CCN(c3cnccn3)CC2)cc1Cl,1.5,1.48%
COc1ccc(OC)c(S(=O)(=O)NCC(c2ccc3c(c2)OCO3)N2CCOCC2)c1 (stereo not given),-16.7,-6.55%
C(=N\Nc1nc2ccccc2[nH]1)/c1ccc2ncccc2c1,-40.4,-63.6%
CCOc1ncccc1C(=O)NC(C)CCc1ccccc1 (stereo not given),0.01,-0.39%
CC(=O)Nc1ccc(NC(=O)C2Cc3c(-c4ccco4)ccnc3O2)cc1 (stereo not given),3.04,8.12%
C/C(=N\N=C1\NC(=O)C(CC(=O)O)S1)c1ccccn1 (stereo not given),-1.33,-8.7%
CCOc1cc(C(=S)N2CCCCC2)ccc1OCC(=O)NCc1ccccc1,-15.9,-12.5%
COc1ccc(-c2ocnc2C(=O)NCc2nn(-c3ccccc3)nc2C)cc1,-0.81,15%
CCOc1ccc(CCN2C(=S)N([C@@H](Cc3ccc(O)cc3)CN3CCC[C@@H]3CN3C(=S)NC[C@@H]3CC(C)C)C[C@@H]2CC(C)C)cc1,-13,-0.17%
COc1ccccc1-n1nnnc1SC(C)C(=O)NC1CCCC1 (stereo not given),-17.1,-10.9%
S=C1SCN(Cc2ccccn2)CN1Cc1ccco1,-2.15,-1.66%
Nc1c(C(=O)c2ccccc2)sc2nsc(SCCN3CCCC3)c12,-0.71,-2.2%
COc1ccccc1/C=N/NC(=O)CN(C1=NS(=O)(=O)c2ccccc21)c1ccccc1,-2.78,0.92%
CCN1CCN(c2ccc(S(=O)(=O)N3CCCCC3)cc2NC(=O)c2cccc(Cl)c2)CC1,-2.97,-2.54%
